# Rows were chosen to be rich in hits. Some 2.8% of all compounds tested hit in one or more screens of this group.
# SENP8 block-1 = SENP8 protease inhibitors, primary screen, biochemical, luminescence; Sentrin-specific protease 8 (Homo sapiens), Q96LD8; purified SENP8, Z-RLRGG-aminoluciferin cleavage; inhibition, % at 10 µM; 1.2% of 330,000 active; AID 2540, 2010; in the data active means inhibition above about 50%
# Target sequence (Q96LD8 whole entry, looked up): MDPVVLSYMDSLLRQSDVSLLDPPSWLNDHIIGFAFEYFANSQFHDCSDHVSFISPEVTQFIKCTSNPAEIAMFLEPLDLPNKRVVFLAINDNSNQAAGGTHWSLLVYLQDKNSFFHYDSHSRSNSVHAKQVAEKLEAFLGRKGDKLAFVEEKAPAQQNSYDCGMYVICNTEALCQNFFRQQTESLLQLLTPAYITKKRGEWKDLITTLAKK
# SENP8 block-2 = human SENP8 protease inhibitors, primary screen, biochemical, fluorescence, Nedd8 protein substrate, uHTS. Sentrin-specific protease 8 (Homo sapiens), Q96LD8. recombinant SENP8. inhibition, % at 20 µM. 0.64% of 360,000 active. AID 602440, 2012; in the data active means inhibition mostly above about 40%, no sharp cut-off; inactive means mostly below about 27%
# HSP90 inh = HSP90 inhibitors, primary screen, cell lysate, luminescence. Rabbit reticulocyte lysate, luciferase refolding luminescence, 3 h. inhibition, % at 5.6 µM. 0.91% of 290,000 active. AID 1789, 2009;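 active means inhibition above the screen-wide mean plus 3 SD, computed separately per campaign, cut at about 16% in these data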;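 further: 0% = DMSO wells and 100% = 60 µM geldanamycin wells; inhibitors lower the luminescence because luciferase stays unfolded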
# SENP6 inh = SENP6 protease inhibitors, primary screen, biochemical, luminescence, uHTS; Sentrin-specific protease 6 (Homo sapiens), Q9GZR1; Recombinant SENP6 catalytic domain, aminoluciferin luminescence; AID 2599, 2010; inhibition, % at 10 µM; 1.8% of 330,000 active;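 active means inhibition above about 50% at the single tested dose, limit read from the data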;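 further: plate controls were DMSO wells with enzyme for no effect and DMSO wells lacking enzyme for full effect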
# Target sequence (Q9GZR1 628-1112 limits assumed): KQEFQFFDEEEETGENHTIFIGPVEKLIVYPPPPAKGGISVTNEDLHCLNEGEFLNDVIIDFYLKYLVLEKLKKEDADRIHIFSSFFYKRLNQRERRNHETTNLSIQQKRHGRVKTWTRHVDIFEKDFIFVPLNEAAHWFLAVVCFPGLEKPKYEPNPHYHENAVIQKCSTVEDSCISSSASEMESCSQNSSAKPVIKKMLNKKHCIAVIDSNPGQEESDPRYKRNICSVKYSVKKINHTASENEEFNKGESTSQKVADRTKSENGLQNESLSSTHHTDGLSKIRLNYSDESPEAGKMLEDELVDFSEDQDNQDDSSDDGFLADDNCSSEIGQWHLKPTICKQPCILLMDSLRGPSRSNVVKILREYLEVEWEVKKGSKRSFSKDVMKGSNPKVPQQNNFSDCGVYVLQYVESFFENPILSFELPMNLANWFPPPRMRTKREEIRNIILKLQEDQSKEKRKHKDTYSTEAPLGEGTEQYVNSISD
# SENP7 block = SENP7 protease inhibitors, primary screen, biochemical, luminescence, uHTS; Sentrin-specific protease 7 (Homo sapiens), Q9BQF6; recombinant SENP7, Z-RLRGG-aminoluciferin luminescence, 40 min; inhibition, % at 5 µM; 1.5% of 330,000 active; AID 434973, 2010;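 active means inhibition above about 50% at the single test dose, limit read from the data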;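 further: plate controls were DMSO with enzyme for no effect and no enzyme buffer wells for full effect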
# HSP90 confirm = HSP90 inhibitors, confirmation, cell lysate, luminescence | inhibition, % at 5.9 µM | 64% of 2,300 active | AID 1846, 2009 | rabbit reticulocyte lysate, luciferase refolding luminescence, 3 h | shares compounds with HSP90 inh; in the data active means inhibition above about 18%;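 further: 0% = vehicle wells and 100% = reference inhibitor wells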
# FLuc counter = firefly luciferase inhibitors, HSP90 counter-screen, confirmation, artefact control for HSP90 inhibitor project, biochemical, luminescence, triplicate; shares compounds with HSP90 inh; purified native firefly luciferase; inhibition, % at 5.9 µM; 48% of 2,300 active; AID 1847, 2009;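 active means inhibition above the mean inhibition of all tested sample wells plus 3 SD, cut at about 10% in these data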;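 further: 0% = DMSO with luciferase and 100% = wells lacking luciferase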
# SENP8 confirm = SENP8 protease inhibitors, retest, confirmation, biochemical, luminescence, single concentration; inhibition, % at 12.5 µM; 40% of 6,200 active; shares compounds with SENP7 block; Recombinant SENP8, Z-RLRGG-aminoluciferin luminescence, 60 min; AID 488912, 2010;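 active means mean inhibition across replicates above about 50%, limit read from the data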
# SENP6 confirm = SENP6 protease inhibitors, confirmation, biochemical, luminescence, single concentration. recombinant SENP6, Z-RLRGG-aminoluciferin luminescence. 58% of 6,200 active. AID 488915, 2010. inhibition, % at 12.5 µM. shares compounds with SENP7 block
# SENP7 confirm = SENP7 protease inhibitors, retest, confirmation, biochemical, luminescence, single concentration | inhibition, % at 12.5 µM | recombinant SENP7, Z-RLRGG-aminoluciferin luminescence, 40 min | shares compounds with SENP7 block | 69% of 6,200 active
# Casp3 select = caspase-3 protease inhibitors, confirmation, selectivity assay for SENP inhibitor project, biochemical, single concentration; shares compounds with SENP7 block; purified caspase-3, Z-DEVD-aminoluciferin luminescence, 60 min; inhibition, % at 12.5 µM; 60% of 6,200 active;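 active means mean inhibition above about 50%, limit read from the data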;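 further: plate controls were enzyme with DMSO for no effect and wells without caspase-3 for full effect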
# SENP luc ctr = luminescence interference (SENP counter-screen). shares compounds with SENP7 block. Pre-incubated SENP8/Z-RLRGG-aminoluciferin, luciferase luminescence interference. inhibition, % at 12.5 µM. 39% of 6,200 active. AID 488919;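 active means mean inhibition above about 50% when retested at one dose, limit read from the data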;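 further: plate controls were DMSO wells with completed reaction for no effect and substrate without enzyme for full effect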
# The depositor's hits bear a star; · = no result shown.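 How the source made its calls, unless noted: active means mean inhibition above about 50% in the one-dose retest (limit read from the data); inactive means the rest.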
SMILES,SENP8 block-1,SENP8 block-2,HSP90 inh,SENP6 inh,SENP7 block,HSP90 confirm,FLuc counter,SENP8 confirm,SENP6 confirm,SENP7 confirm,Casp3 select,SENP luc ctr
CS(=O)(=O)c1ccc2nc(NC(=O)c3cccs3)sc2c1,83.7*,-354.5,18.4*,90.5*,88.6*,36.7*,23.0*,-30.4,78.6*,95.0*,88.2*,59.8*
CC1CCc2c(sc(/N=C/c3cccnc3)c2C(N)=O)C1 (stereo unspecified),-9.4,-102.4,-1.6,5.9,-6.9,·,·,·,·,·,·,·
O=C1C(Cl)=C(NCc2cccnc2)C(=O)c2ccccc21,30.2,86.4*,18.2*,59.7*,29.7,4.8,-3.3,47.3,71.9*,26.6,66.0*,2.8
Clc1cc(Cl)c2nc(N3CCCC3)sc2c1,29.3,8.5,5.7,-1.0,36.0,·,·,·,·,·,·,·
O=C(O)c1cc(NC(=O)c2ccc3c(c2)C(=O)N(Cc2cccnc2)C3=O)cc(C(=O)O)c1,-5.5,10.3,3.1,3.9,-1.2,·,·,·,·,·,·,·
O=C(/C=C/c1ccccc1Cl)Nc1cccc(O)c1,93.9*,13.1,22.9*,97.8*,95.9*,35.8*,14.8*,96.1*,97.0*,101.6*,90.7*,96.4*
O=C(Nc1nccs1)c1cc2c(s1)CCCCC2,94.9*,-48.7,58.6*,95.3*,98.2*,86.3*,81.4*,98.0*,99.2*,102.3*,96.6*,86.8*
CC(C(=O)O)c1ccc(N2Cc3ccccc3C2=O)cc1 (stereo unspecified),46.2,-13.4,26.9*,54.2*,41.2,35.5*,32.2*,26.1,22.9,72.5*,77.9*,55.2*
CCC(=O)Nc1cccc(-c2ccc(N3CCCCC3)nn2)c1,40.1,-7.1,24.5*,58.4*,52.2*,47.3*,15.0*,52.1*,49.9,79.1*,77.0*,61.4*
CCOc1cccc(/C(O)=C2/C(=O)C(=O)N(Cc3ccco3)C2c2ccncc2)c1 (stereo unspecified),-9.4,19.5,-0.1,-11.6,-1.5,·,·,·,·,·,·,·
COc1cc(-c2nn3c(-c4ccccn4)nnc3s2)cc(OC)c1OC,·,·,-1.4,·,·,·,·,·,·,·,·,·
CCN(CC)c1ccc(NC(=O)COC(=O)/C=C/c2nc3ccccc3s2)cc1,-0.5,3.5,-1.4,-20.2,-0.6,·,·,·,·,·,·,·
O=C(O)c1cc(N/N=C/c2ccc(N3CCOCC3)cc2)ccc1Cl,50.9*,-283.5,38.8*,-17.3,30.8,82.8*,64.7*,75.2*,73.4*,94.2*,22.9,74.7*
C=CCn1c(SCC(=O)/C(C#N)=C(\C)N)nnc1C1CCCCC1,4.7,10.8,2.2,6.9,9.0,·,·,·,·,·,·,·
Cc1ccc(NC(=O)c2ccc3c(c2)OCO3)cc1S(=O)(=O)N1CCOCC1,7.9,16.8,·,2.0,4.4,·,·,·,·,·,·,·
c1ccc(-n2ncc3c(N4CCCCC4)ncnc32)cc1,85.5*,-0.3,56.1*,84.2*,84.4*,79.7*,73.7*,86.4*,84.3*,96.5*,86.4*,83.5*
CCOc1ccc(C(=O)C(CCC(CN(C)C)C(=O)c2ccc(OCC)cc2)CN(C)C)cc1 (stereo unspecified),·,11.4,-0.2,·,·,·,·,·,·,·,·,·
Oc1cccc(C=Nc2cccc3ccccc23)c1O,35.9,-314.1,22.8*,53.6*,16.7,3.4,-4.5,16.8,22.1,9.1,39.7,-5.6
Cc1cc(C)cc(N2C(=O)CSC2c2cccs2)c1 (stereo unspecified),-0.3,18.5,7.0,-4.2,6.3,·,·,·,·,·,·,·
Cc1ccc(C(=O)Nc2ccsc2C(=O)O)cc1,91.6*,14.6,18.0*,93.6*,93.6*,13.4,-1.4,1.4,96.8*,102.0*,97.7*,95.6*
Cc1ccc2nc(-c3ccccn3)[nH]c2c1,83.4*,-90.9,46.3*,90.4*,91.1*,60.8*,51.2*,91.8*,91.4*,100.0*,96.4*,90.9*
COc1ccc(NC(=O)c2noc3c2CCC3)cc1,71.5*,18.3,26.7*,22.4,81.1*,20.3*,31.2*,10.9,77.2*,93.3*,90.1*,79.1*
Cc1nc(NC(=O)c2cc3ccccc3o2)sc1C,88.6*,-26.7,39.9*,88.7*,90.0*,53.6*,47.3*,71.2*,91.4*,100.1*,92.7*,33.1
CC[C@@]1(c2ccccc2)C(=O)N(C(=O)OC)N1C(=O)OC,-9.0,20.1,-5.5,-33.4,9.6,·,·,·,·,·,·,·
O=C(Nc1ccccc1)N1CC=C(c2ccccc2)CC1,0.8,·,-12.0,18.5,4.4,·,·,·,·,·,·,·
O=C(Nc1nc2ccc([N+](=O)[O-])cc2s1)c1c(F)cccc1F,17.4,-16.1,-0.4,25.3,31.2,·,·,·,·,·,·,·
Cc1cc(C(=O)CSc2nnc3ccccn23)c(C)n1-c1ccccc1,37.4,6.0,61.8*,62.2*,52.4*,86.4*,78.8*,34.9,35.9,78.6*,79.0*,60.8*
CCCCOc1ccc(-c2cc(C(=O)NNC(=S)NCC)c3ccccc3n2)cc1,93.8*,-268.6,30.0*,100.8*,93.0*,51.9*,-1.8,98.4*,99.4*,103.0*,98.1*,64.7*
COc1ccc(OC)c(N/C=C/C(=O)c2ccccc2)c1,94.6*,11.5,70.3*,93.1*,101.1*,92.2*,84.5*,99.7*,100.8*,103.9*,98.8*,94.9*
COc1ccc2oc(=N)c(C(=O)Nc3ccc(C)cc3)cc2c1,11.0,-5.0,-1.4,-20.5,3.7,·,·,·,·,·,·,·

# Source: PubChem
